{"source": "PubChem BioAssay AID1259343", "about": "(VanderVen Lab, College of Veterinary Medicine, Cornell …, 2017)", "note": "Hit rate of the full screen: of about 6,200 compounds, about 2,900 (47%) were called active. So high a share suggests a set chosen from earlier hits. This is one part of the list. Unmarked numbers belong to inactive results. Rule as the data show it: active = inhibition above about 50%; inactive = the rest."}
{"experiment": "Mycobacterium tuberculosis growth inhibition, primary screen (AID 1259343)", "details": "inhibition: at 10 µM, hits give high values; outcome: 10 uM"}
{"smiles": "CCCc1cc(=O)[nH]c(-n2nc(C)cc2NC(=O)C23CC4CC(CC(C4)C2)C3)n1", "inhibition": "100% (active)"}
{"smiles": "c1ccc(COC2CCN(CCOc3ccccc3)CC2)cc1", "inhibition": "50.1% (active)"}
{"smiles": "C(=Nn1c(-c2ccccc2)csc1=NC1CCCCC1)c1ccccn1", "inhibition": "-31.1%"}
{"smiles": "O=C(NCC1CCCO1)C12CC3CC(CC(C3)C1)C2", "note": "(stereo unspecified)", "inhibition": "81.2% (active)"}
{"smiles": "CCCCNC(=S)NN=Cc1cccs1", "inhibition": "103% (active)"}
{"smiles": "CC(=O)C1=NN(c2ccccc2)C2C(=O)N(c3ccc(Br)cc3)C(=O)C12", "note": "(stereo unspecified)", "inhibition": "14.1%"}
{"smiles": "CSc1ccccc1OCc1cc(C(=O)N(C)Cc2ccc(F)cc2)no1", "inhibition": "15.7%"}
{"smiles": "Clc1ccc(Cl)c(SCCc2ccccn2)c1", "inhibition": "73.3% (active)"}
{"smiles": "Fc1ccccc1OCc1n[nH]c(=S)o1", "inhibition": "47.7%"}
{"smiles": "CCc1cc2c(=O)n(NC(=O)c3cccc(C)n3)cnc2s1", "inhibition": "99.6% (active)"}
{"smiles": "Cc1cccc(OC2CN(c3nc(-c4ccccn4)nc4c3CCNC4)C2)c1", "inhibition": "26.7%"}
{"smiles": "Cc1cc(=O)[nH]c(-n2nc(C3CC3)cc2NC(=O)c2ccc(F)cc2)n1", "inhibition": "99.8% (active)"}
{"smiles": "N#Cc1ccc(NC(=O)Nc2ccccc2Br)c2n[nH]nc12", "inhibition": "64.4% (active)"}
{"smiles": "CN(C)C(=O)CSc1nnc(-c2ccc(Cl)cc2)n1C", "inhibition": "0.36%"}
{"smiles": "O=C(Nc1ncc(Cl)s1)C1CC1c1ccco1", "note": "(stereo unspecified)", "inhibition": "86.5% (active)"}
{"smiles": "Cc1nn(C)cc1CN(C)C(=O)c1cccc(Cl)c1", "inhibition": "101% (active)"}
{"smiles": "CCCc1cc(=O)[nH]c(-n2nc(C)cc2NC(=O)c2cccc(F)c2)n1", "inhibition": "100% (active)"}
{"smiles": "c1ccc(N2CCN(c3ccccn3)CC2)cc1", "inhibition": "61.2% (active)"}
{"smiles": "Cc1cc(N2CCNCC2)nc(-c2cccc(C(F)(F)F)c2)n1", "inhibition": "94.4% (active)"}
{"smiles": "CCCC(C)C1(CC)C(=O)NC(=S)NC1=O", "note": "(stereo unspecified)", "inhibition": "32.6%"}
{"smiles": "O=C(CC1C=CCC1)Nc1nc2c(Cl)c(Cl)ccc2s1", "note": "(stereo unspecified)", "inhibition": "48.5%"}
{"smiles": "O=c1[nH]c2cc(Cl)ccc2c(O)c1-c1ccc(Oc2ccccc2)cc1", "inhibition": "17.5%"}
{"smiles": "CC(C)Cc1nnc(C(C)Sc2nc3ncc(Cl)cc3[nH]2)o1", "note": "(stereo unspecified)", "inhibition": "-8.41%"}
{"smiles": "COC(=O)c1cc2cc(Br)ccc2oc1=O", "inhibition": "-45.4%"}
{"smiles": "N#Cc1ccc(NC(=O)NCc2cccs2)cc1Cl", "inhibition": "48.4%"}
{"smiles": "Oc1ccc(CCNc2nccc(C3CCCC3)n2)cc1", "inhibition": "51.5% (active)"}
{"smiles": "N#Cc1c(F)cccc1N1CCN(c2ccccc2O)CC1", "inhibition": "-21.1%"}
{"smiles": "Cc1cc(C)cc(NC(=O)CCC(=O)c2ccc3ccccc3c2)c1", "inhibition": "72.2% (active)"}
{"smiles": "Cc1[nH]c2ccccc2c1N=Nc1cccc2ccccc12", "inhibition": "-9.25%"}
{"smiles": "CC(C)c1ccc(NC(=O)c2ccc(-c3ccnn3C)c3ccoc23)cc1", "inhibition": "77.8% (active)"}
{"smiles": "c1cc2c(cc1-c1csc(NCC3CCC3)n1)OCCCO2", "inhibition": "3.11%"}
{"smiles": "CN(CC(=O)Nc1ccccc1Br)C1CCc2ccccc21", "note": "(stereo unspecified)", "inhibition": "34.1%"}
{"smiles": "O=S(=O)(NN=C1c2ccccc2-c2ccccc21)c1ccccc1", "inhibition": "-15.8%"}
{"smiles": "Cc1cc2ncn(Cc3ccc(C(C)C)cc3)c2cc1C", "inhibition": "-9.75%"}
{"smiles": "O=C(c1ccc(Cl)s1)N1CCCC(Nc2ccc3c(c2)OCO3)C1", "note": "(stereo unspecified)", "inhibition": "44.6%"}
{"smiles": "O=C(Nc1cccc(-c2cccc(Cl)c2)c1)C1CCN(Cc2ccncc2)CC1", "inhibition": "92.8% (active)"}
{"smiles": "CC(CCc1ccccc1)NC(=O)c1c(O)nc2sccn2c1=O", "note": "(stereo unspecified)", "inhibition": "62.6% (active)"}
{"smiles": "COc1cccc(Nc2nc(C(N)COCc3ccccc3)cs2)n1", "note": "(stereo unspecified)", "inhibition": "64.3% (active)"}
{"smiles": "O=C(Nc1nc(C2CC2)cs1)c1cc2ccccc2cc1O", "inhibition": "11.4%"}
{"smiles": "Cc1ccc(Oc2ncccc2CNc2ncccn2)c(F)c1F", "inhibition": "23.9%"}
{"smiles": "Cc1ccccc1OCC1CCCN(Cc2nc(Cc3ccccc3F)no2)C1", "note": "(stereo unspecified)", "inhibition": "47%"}
{"smiles": "CC(NC(=O)CCc1nnc(Cc2ccc(-c3ccccc3)cc2)o1)c1ccccc1", "note": "(stereo unspecified)", "inhibition": "37.7%"}
{"smiles": "Cc1nc(C(F)(F)F)ccc1C(=O)NC1CC2CC1C1CCCC21", "note": "(stereo unspecified)", "inhibition": "32.9%"}
{"smiles": "COc1ccc(-c2oncc2-c2ccccc2)c(O)c1", "inhibition": "-29.6%"}
{"smiles": "CCCCCOc1ccc(C(=O)N2CCC(O)(c3ccccc3)CC2)cc1OCCCCC", "inhibition": "35.2%"}
{"smiles": "O=c1[nH]c(=S)[nH]nc1Cc1ccc(Cl)c(Cl)c1", "inhibition": "96.8% (active)"}
{"smiles": "Cc1c(N)c(C)c([N+](=O)[O-])c(C)c1[N+](=O)[O-]", "inhibition": "-53.9%"}
{"smiles": "O=C(C=Cc1cccs1)NC1CCCCC1", "inhibition": "37%"}
{"smiles": "FC(F)(F)c1cccc(CSc2ncnc3ccccc23)c1", "inhibition": "38.1%"}
{"smiles": "O=C(Nc1ccc(Oc2ccccc2)nc1)C1CCN(C(=O)c2ccco2)CC1", "inhibition": "90.5% (active)"}
{"smiles": "O=C(CSc1ccc2nc(-c3ccccc3)cn2n1)c1ccccc1", "inhibition": "65.7% (active)"}
{"smiles": "CCCCOC(=O)c1ccc(Nc2ncnc3c2nnn3C)cc1", "inhibition": "9.62%"}
{"smiles": "CNC(=O)COc1ccc(/C=C/c2ccccc2)cc1", "inhibition": "51.1% (active)"}
{"smiles": "CCSc1nc2c(c(C3CC=CCC3)c1C#N)CCC2", "note": "(stereo unspecified)", "inhibition": "45.2%"}
{"smiles": "C=CCn1nnc(NC(=O)c2ccc(OCC(C)C)cc2)n1", "inhibition": "30.5%"}
{"smiles": "Nc1nc(-c2ccccc2Cl)co1", "inhibition": "12%"}
{"smiles": "O=C(Nc1ccc(Oc2ccccc2F)cc1)C1CCN(C(=O)c2ccncc2)CC1", "inhibition": "90.8% (active)"}
{"smiles": "COc1ccc(-n2nnc3c(SCC(N)=O)ncnc32)cc1", "inhibition": "14.3%"}
{"smiles": "O=c1c(-c2ccc(O)cc2)coc2cc(O)cc(O)c12", "inhibition": "50.5% (active)"}
{"smiles": "N#Cc1ccc(COc2ccc(Br)cc2Br)cc1", "inhibition": "1.7%"}
{"smiles": "CC(C(=O)Nc1ccc(C23CC4CC(CC(C4)C2)C3)cc1)n1cncn1", "note": "(stereo unspecified)", "inhibition": "95.9% (active)"}
{"smiles": "O=C(NCCC12CC3CC(CC(C3)C1)C2)C12CC3CC(CC(C3)C1)C2", "inhibition": "-25.6%"}
{"smiles": "COCCNc1ncnc2c1c(-c1ccccc1)cn2-c1cccc(Cl)c1", "inhibition": "42.5%"}
{"smiles": "CCCCn1nc(C)c(C(=O)Nc2cc(C)ccc2F)c1Cl", "inhibition": "60.1% (active)"}
{"smiles": "O=C(Nc1ccc2c(c1)Cc1ccccc1-2)c1ccco1", "inhibition": "90% (active)"}
{"smiles": "CCc1ccc(NC(=O)N2CCN(c3nc(-c4ccc(Cl)cc4)nc(C)c3C)CC2)cc1", "inhibition": "28.1%"}
